Experimental data as given in PubChem BioAssay AID1159580 (chemical genetic matrix, 2015).
The whole screen tested about 5,500 compounds, of which about 2,000 (36%) were called active. Not shown: some 18% with an inconclusive outcome. Cut-off read from the data, not from the text of the source: active = normalized growth mostly below about 0.91 (no sharp cut-off); inconclusive = no clear call, values can overlap the other calls; inactive = mostly above about 0.92. This is one part of the list.

Assay: chemical genetic growth profiling, strain panel (AID 1159580);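 note: tested at 20 µM; growth read once vehicle control cultures reached saturation at 30 °C; 1 = growth at the plate median or of vehicle wells; lower values mean less growth of the strain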
Conditions: S. cerevisiae deletion strains, growth OD

Measured: normalized growth

CC(=O)O[C@]1(C(C)=O)CCC2C3C=C(Cl)C4=CC(=O)CC[C@]4(C)C3CC[C@@]21C (some centres undefined)
inactive: locus YAL021C, strain ccr4, hits give low values 1.02 | locus YAL026C, strain drs2, hits give low values 1.04 | locus YAL030W, strain snc1, hits give low values 0.978 | locus YBL061C, strain skt5, hits give low values 0.997 | locus YBR009C, strain hhf1, hits give low values 0.999 | locus YBR023C, strain chs3, hits give low values 1.01 | locus YBR171W, strain sec66, hits give low values 1.01 | locus YBR231C, strain swc5, hits give low values 1 | locus YBR279W, strain paf1, hits give low values 1 | locus YCL011C, strain gbp2, hits give low values 1 | locus YCL016C, strain dcc1, hits give low values 0.988 | locus YCL069W, strain vba3, hits give low values 1.01 | locus YCR088W, strain abp1, hits give low values 1.01 | locus YDL005C, strain med2, hits give low values 0.991 | locus YDL040C, strain nat1, hits give low values 1 | locus YDR001C, strain nth1, hits give low values 1.01 | locus YDR069C, strain doa4, hits give low values 0.967 | locus YDR137W, strain rgp1, hits give low values 0.894 | locus YDR159W, strain sac3, hits give low values 0.925 | locus YDR195W, strain ref2 1.02 | locus YDR297W, strain sur2, hits give low values 0.957 | locus YDR334W, strain swr1, hits give low values 1.01 | locus YDR335W, strain msn5, hits give low values 0.974 | locus YDR392W, strain spt3, hits give low values 0.832 | locus YEL003W, strain gim4, hits give low values 1.01 | locus YEL037C, strain rad23, hits give low values 1.02 | locus YEL061C, strain CIN8 (second series), hits give low values 1.01 | locus YER015W, strain faa2, hits give low values 1.01 | locus YER016W, strain bim1, hits give low values 0.984 | locus YER111C, strain swi4, hits give low values 1.01 | locus YER155C, strain BEM2 (second series), hits give low values 0.99 | locus YFR010W, strain ubp6, hits give low values 1.03 | locus YGL167C, strain pmr1, hits give low values 0.993 | locus YGL173C, strain kem1, hits give low values 1.03 | locus YGL227W, strain vid30, hits give low values 0.998 | locus YGL240W, strain doc1, hits give low values 0.952 | locus YGL253W, strain hxk2, hits give low values 0.991 | locus YHR013C, strain ard1, hits give low values 1.06 | locus YHR027C, strain rpn1, hits give low values 0.985 | locus YHR030C, strain SLT2, hits give low values 1.03 | locus YHR079C, strain IRE1, hits give low values 1.04 | locus YHR142W, strain chs7, hits give low values 1 | locus YJL092W, strain hpr5, hits give low values 1.01 | locus YJL095W, strain BCK1 (second series), hits give low values 0.983 | locus YJL095W, strain BCK1, hits give low values 0.991 | locus YJL115W, strain asf1, hits give low values 1.03 | locus YJL129C, strain trk1, hits give low values 1.01 | locus YJL154C, strain vps35, hits give low values 1.01 | locus YJL164C, strain tpk1, hits give low values 1.01 | locus YJL166W, strain qcr8, hits give low values 0.98 | locus YJL187C, strain SWE1, hits give low values 0.952 | locus YJR066W, strain TOR1, hits give low values 0.98 | locus YKL160W, strain elf1, hits give low values 0.977 | locus YKR026C, strain gcn3, hits give low values 1.01 | locus YKR091W, strain srl3, hits give low values 1.01 | locus YLL001W, strain dnm1, hits give low values 1.02 | locus YLL026W, hits give low values 1 | locus YLL041C, strain sdh2, hits give low values 0.993 | locus YLR027C, strain aat2, hits give low values 0.97 | locus YLR113W, strain HOG1, hits give low values 0.923 | locus YLR221C, strain rsa3, hits give low values 0.986 | locus YLR258W, strain gsy2, hits give low values 0.958 | locus YLR262C, strain YPT6 (second series), hits give low values 0.947 | locus YLR320W, strain mms22, hits give low values 0.991 | locus YLR342W, strain FKS1, hits give low values 0.974 | locus YLR357W, strain rsc2, hits give low values 1.04 | locus YLR370C, strain arc18, hits give low values 0.973 | locus YLR384C, strain iki3, hits give low values 0.981 | locus YML120C, strain ndi1, hits give low values 0.967 | locus YMR058W, strain fet3, hits give low values 1.02 | locus YMR125W, strain sto1, hits give low values 1 | locus YMR129W, hits give low values 0.967 | locus YMR205C, strain PFK2, hits give low values 0.943 | locus YMR231W, strain pep5, hits give low values 1.02 | locus YNL071W, strain lat1, hits give low values 1.01 | locus YNL183C, strain NPR1, hits give low values 0.958 | locus YNL209W, strain ssb2, hits give low values 0.99 | locus YNL248C, strain rpa49, hits give low values 1.03 | locus YNL322C, strain KRE1 (second series), hits give low values 1.01 | locus YNR049C, strain mso1, hits give low values 0.97 | locus YOR001W, strain rrp6, hits give low values 0.99 | locus YOR070C, strain gyp1, hits give low values 0.978 | locus YOR080W, strain dia2, hits give low values 0.996 | locus YOR083W, strain WHI5, hits give low values 0.997 | locus YOR106W, strain vam3, hits give low values 1.03 | locus YOR231W, strain MKK1, hits give low values 0.994 | locus YOR265W, strain rbl2, hits give low values 0.979 | locus YOR270C, strain vph1, hits give low values 1.01 | locus YOR290C, strain snf2, hits give low values 1.01 | locus YPL051W, strain arl3, hits give low values 1 | locus YPL078C, strain atp4, hits give low values 0.996 | locus YPL106C, strain sse1, hits give low values 1.01 | locus YPL240C, strain hsp82, hits give low values 1 | locus YPL256C, strain CLN2, hits give low values 1.04
